Screens as filed in PubChem BioAssay.
Compounds with a hit are over-represented: about 21% of the library has one in this group of screens.
Shiga inhibitor: Shiga toxin inhibition; Vero cells, Shiga toxin protein synthesis inhibition reporter; inhibition, % at 38.7 µM; 290,000 tested, 9.2% active; in the data active = inhibition mostly above about 28%, no sharp cut-off; inactive = mostly below about 43%; note: 0% is about no effect
Sm TGR inh: S. mansoni TGR enzyme inhibition. Q962Y6. purified TGR, DTNB reduction, TNB absorbance 405 nm. Potency, µM (series often up to 114 µM), for inactives: top-dose activity change, negative = inhibition, hits mostly inhibitors. 360,000 tested, 3% active. AID 485364; note: potency is the fitted concentration of half-maximal effect; % is set by controls: 0 for no effect and ±100 for the full control effect; nearly all actives have a fitted effect of over 60% in size
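First, TGR (20 nM dispensed) and NADPH were mixed with compound. Second, a 15 min room-temperature incubation followed. Third, further NADPH and then DTNB were added to start the reaction. Finally, TNB absorbance was monitored kinetically.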
Cycloheximide cs: counter-screen hit for Shiga toxin inhibitors, cycloheximide; cell reporter, cycloheximide protein synthesis inhibition counterscreen; max response, %; AID 2314; 300,000 tested, 12% active; in the data active = max response mostly above about 13%, no sharp cut-off; inactive = mostly below about 14%; note: read at 38.3 µM for the half of the compounds with a filed dose; 0% is about no effect
Pf growth 96h: P. falciparum growth inhibition at 96 hours | 320,000 tested, 6.9% active | Potency, µM (highest dose often 28.7 µM), inactives show at the top dose activity change, negative = inhibition, hits mostly inhibitors | P. falciparum luciferase reporter growth, 96 h; note: potency is the fitted concentration of half-maximal effect; % is set by controls: 0 for no effect and ±100 for the full control effect
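96 h incubation, 37 C, 5% CO2, of luciferase-reporter P. falciparum-infected RBCs (2% hematocrit, 0.05% parasitemia final) with test compounds; endpoint luminescence.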
Pf growth 48h: P. falciparum growth inhibition at 48 hours (one generation). P. falciparum luciferase growth in erythrocytes, 48 h. Potency, µM (doses to about 28.7 µM), for the others: at the top dose activity change, negative = inhibition, most hits filed as inhibitors. 310,000 tested, 5.9% active; note: potency is the fitted concentration of half-maximal effect; % is set by controls: 0 for no effect and ±100 for the full control effect
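In quantitative HTS format, infected erythrocytes bearing luciferase-reporter parasites were treated for a single generation at 37 C. Luminescence after adding detection reagent served as the growth measure.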
NS1 inh: blocks influenza NS1 protein function; AID 2326; Potency, µM (doses to about 46.1 µM), inactives show at the top dose activity, positive = more growth; 270,000 tested, 0.4% active; calls by dose curve; note: potency is the fitted concentration of half-maximal effect; actives are rising curves; nearly all actives have a fitted effect of over 50% in size
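OD600 was taken as the measure of yeast growth restored by compound in an NS1-expressing S. cerevisiae strain. Cells had been washed out of glucose medium and diluted 1:100 into galactose -URA medium, pH 6.0.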
* marks the source's active call; other numbers are inactive results. Unless noted, calls come from the whole dose curve; as a rule, active = well fitted curve in the direction sought with a large enough effect; inconclusive = small, poorly fitted or top-dose-only effect, or another doubt; inactive = no such curve, though single readings can be large; an effect the other way counts as inactive or inconclusive.

Screening Cc1ccccc1N1CCN(CCC(=O)Nc2ccc(F)cc2)CC1 returned Sm TGR inh 40µM*, Cycloheximide cs 2, Pf growth 96h 127%, Pf growth 48h 19% and NS1 inh -5%.
Screening CSc1cccc(NC(=O)CN(C2CCCCC2)S(C)(=O)=O)c1 returned Shiga inhibitor -7, Sm TGR inh 2%, Cycloheximide cs -2, Pf growth 48h -1% and NS1 inh -31%.
Cc1cc(-c2nnc(CCC(=O)N(C)Cc3cccc4ccccc34)o2)no1 was read as Shiga inhibitor 63*, Sm TGR inh 13%, Cycloheximide cs 20*, Pf growth 96h inconclusive, Pf growth 48h -15% and NS1 inh -3%.
`CN(C)C(=O)CSc1nnc(Cc2ccccc2)n1CC1CCCO1` (stereo not given) gave Shiga inhibitor -15, Sm TGR inh 0%, Cycloheximide cs -1, Pf growth 96h inconclusive and Pf growth 48h -3%.
Screening CC(=O)Nc1ccc(C(=O)COC(=O)C2CC3CCCC(C2)C3=O)cc1 (stereo not given) returned Sm TGR inh inconclusive, Pf growth 96h 42% and Pf growth 48h 36%.
For CN(CC(=O)Nc1ccc(Cl)c(Cl)c1)C(=O)C1CCCC1 the results were Sm TGR inh -5%, Pf growth 96h 5.2µM* and Pf growth 48h inconclusive.
C[C@@]12C(=O)N(Cc3ccccc3)CC(=O)N1[C@H]1c3cc(Cl)ccc3OC[C@@H]1[C@@H]2c1ccccc1 was read as Sm TGR inh -3%, Pf growth 96h inconclusive and Pf growth 48h 9.3µM*.
Cc1c(C(=O)Nc2nc3ccccc3[nH]2)oc2c(Cl)cccc12 was read as Shiga inhibitor 76*, Sm TGR inh -1%, Cycloheximide cs 32*, Pf growth 96h inconclusive, Pf growth 48h inconclusive and NS1 inh 13%.
CCOCCCn1c(=S)[nH]c2cc(C(=O)N3CCN(c4ccccc4)CC3)ccc2c1=O was read as Shiga inhibitor -6, Sm TGR inh 0%, Cycloheximide cs -3, Pf growth 96h 15µM*, Pf growth 48h 19% and NS1 inh 6%.
COc1cccc(NC(=O)CCNC(=O)C2CCN(S(=O)(=O)c3ccc(F)cc3)CC2)c1 was read as Shiga inhibitor -7, Sm TGR inh 9%, Cycloheximide cs -2, Pf growth 96h -15%, Pf growth 48h -4% and NS1 inh 3%.
Screening O=C(Cc1coc2ccc3ccccc3c12)N1CCN(c2ncccn2)CC1 returned Shiga inhibitor -8, Sm TGR inh 0%, Cycloheximide cs -1, Pf growth 96h 8.3µM*, Pf growth 48h inconclusive and NS1 inh -9%.
Cc1nn(-c2ccccn2)c2c1-c1nc(N)ncc1CC2 was read as Shiga inhibitor 49*, Sm TGR inh 0%, Cycloheximide cs 36*, Pf growth 48h 36% and NS1 inh -3%.
COc1cc(OC)cc(C(=O)NC2CC3CCC(C2)N3C)c1 (stereo not given) was read as Sm TGR inh -12%, Pf growth 96h inconclusive and Pf growth 48h -25%.
Screening CCOc1ccc(CC(=O)NCc2ccc3c(c2)CCN3C(=O)c2ccccc2)cc1OCC returned Sm TGR inh -8%.
For COc1cc(-c2nc(Cn3nnc(C(=O)Nc4ccccc4C)c3C)c(C)o2)cc(OC)c1OC the results were Sm TGR inh 5%.
For Fc1cccc(Cl)c1CSc1nnnn1-c1ccc2c(c1)OCO2 the results were Shiga inhibitor -19, Sm TGR inh -1%, Cycloheximide cs -5, Pf growth 96h 55%, Pf growth 48h -22% and NS1 inh -5%.
`CCCCC(=O)Nc1ccc(NC(=O)CCCC)nc1` gave Shiga inhibitor 63, Sm TGR inh 7%, Cycloheximide cs 13*, Pf growth 96h -11%, Pf growth 48h 13% and NS1 inh -1%.
For CCCSc1nc2ccccc2c(=O)n1-c1ccccc1OC the results were Sm TGR inh 8%.
Screening CCC(=O)N1CCCc2cc(S(=O)(=O)CCC(=O)Nc3ccccc3C)ccc21 returned Shiga inhibitor 3, Sm TGR inh 1%, Cycloheximide cs -1, Pf growth 96h 5.9µM*, Pf growth 48h -25% and NS1 inh 4%.
Cc1c(C(=O)/C=C/N(C)C)nnn1-c1ccc(Cl)c(Cl)c1 was read as Shiga inhibitor 44, Sm TGR inh -12%, Cycloheximide cs 15, Pf growth 96h 26%, Pf growth 48h inconclusive and NS1 inh -5%.
Screening CC(=O)Nc1ccc(NC(=O)/C(=C/c2ccco2)NC(=O)c2ccccc2)cc1 returned Shiga inhibitor 1, Cycloheximide cs -4, Pf growth 96h inconclusive, Pf growth 48h 10% and NS1 inh 8%.
`CCN1CCN(C(=O)c2cccc(OC3CCN(S(=O)(=O)N(C)C)CC3)c2)CC1` gave Shiga inhibitor 16, Sm TGR inh 3%, Cycloheximide cs 27*, Pf growth 96h 11%, Pf growth 48h 1% and NS1 inh 13%.
Screening C=C(NC(=O)C(=C)NC(=O)c1csc(C2=NC3c4csc(n4)C4NC(=O)c5csc(n5)C([C@@](C)(O)C(C)O)NC(=O)C5CSC(=N5)/C(=C\C)NC(=O)C(C(C)O)NC(=O)c5csc(n5)[C@]3(CC2)NC(=O)C(C)NC(=O)C(=C)NC(=O)C(C)NC(=O)C(C(C)CC)NC2C=Cc3c(C(C)O)cc(nc3C2O)C(=O)OC4C)n1)C(N)=O (stereo not given in full) returned Sm TGR inh -23%, Pf growth 96h 0.74µM* and Pf growth 48h 0.83µM*.
`CN(C)S(=O)(=O)c1cccc(C(=O)OCC(=O)Nc2sccc2C(N)=O)c1` gave Shiga inhibitor -20, Sm TGR inh 6%, Cycloheximide cs -5, Pf growth 96h 3.7µM*, Pf growth 48h 1.9µM* and NS1 inh -1%.
For C=CCOC(=O)/C(=C/c1ccco1)NC(=O)/C=C/c1ccccc1 the results were Shiga inhibitor 13, Sm TGR inh 40µM*, Cycloheximide cs -2, Pf growth 96h inconclusive and NS1 inh 6%.
Screening C/C(=C\C(=O)c1ccc(C)o1)Nc1ccc2c(c1)OCO2 returned Shiga inhibitor 49*, Sm TGR inh 1%, Cycloheximide cs 23*, Pf growth 96h 31%, Pf growth 48h -11% and NS1 inh -3%.
Cc1noc(C(F)(F)F)c1C(=O)NNC(=O)c1ccccc1 was read as Shiga inhibitor -13, Sm TGR inh -9%, Cycloheximide cs -1, Pf growth 96h 0%, Pf growth 48h 36% and NS1 inh -2%.
For CC(C(=O)Nc1ccccc1C(F)(F)F)n1nc(-c2ccccc2)c2c(c1=O)CCCC2 (stereo not given) the results were Sm TGR inh -4%.
Cc1ccc2nc(Cc3ccc(N)cc3)oc2c1 was read as Shiga inhibitor 62*, Sm TGR inh 0%, Cycloheximide cs 28*, Pf growth 96h 5%, Pf growth 48h 0% and NS1 inh 7%.
